# Laboratory results published in PubChem BioAssay (EPA / NIEHS).
# Values joined by “and” are separate entries in the source; they are usually repeats but may differ in a detail not shown here. Equal entries are not always repeated. The source holds several records for some structures; these can differ, active in one and inactive in another. Active and inactive are the calls of the source. Rule for the calls: active = hit-call score of the fitted dose curve at least 0.9, where 1 is the maximum; inactive = score below 0.9. Peptide text beside a SMILES is read from it.
# Assay: CCTE_Shafer_MEA_dev_per_network_spike_spike_number_mean: CCTE's Neural Network Formation Assay for Mean Number of Spikes in a Network Spike, Shafer Lab (AID 2284053);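 for AC50: fitted as decrease in spikes per network spike relative to DMSO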
# Procedure, shortened: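 Mean spike count within each network spike, taken in a 0.05 s window at its peak, was recorded on days 5, 7, 9 and 12 and integrated as trapezoidal area under the curve. Rat cortical cultures on MEA plates received continuous compound from day 0, refreshed at medium changes on DIV 5 and 9.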
SMILES,AC50,outcome
C[N+](C)(C)CCCNS(=O)(=O)C(F)(F)C(F)(F)C(F)(F)C(F)(F)C(F)(F)C(F)(F)C(F)(F)C(F)(F)F,901 nM (active) and 1.36 µM (active),
Cc1noc(NS(=O)(=O)c2ccc(N)cc2)c1C,,inactive
CCCCNS(=O)(=O)c1ccccc1,,inactive
COC(=O)[C@H](Cc1ccccc1)NC(=O)[C@@H](N)CC(=O)O (H-Asp-Phe-OMe),,inactive
Cc1c(C(=O)c2c[nH]n(C)c2=O)ccc(S(C)(=O)=O)c1C1=NOCC1,,inactive

# Assay: CCTE_Shafer_MEA_dev_per_network_spike_spike_percent: CCTE's Neural Network Formation Assay for Percent of Spikes in a Network Spike, Shafer Lab (AID 2284054)
# Procedure, shortened: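 Primary rat cortical neurons on 16-electrode MEA wells (PEI-coated, laminin at plating), exposed from day 0 with renewal at DIV 5 and 9; spikes within 0.05 s of network-spike peaks over total spikes, AUC across days 5, 7, 9, 12.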
SMILES,AC50,outcome
C[N+](C)(C)CCCNS(=O)(=O)C(F)(F)C(F)(F)C(F)(F)C(F)(F)C(F)(F)C(F)(F)C(F)(F)C(F)(F)F,2.55 µM (active),inactive
Cc1noc(NS(=O)(=O)c2ccc(N)cc2)c1C,,inactive
CCCCNS(=O)(=O)c1ccccc1,,inactive
COC(=O)[C@H](Cc1ccccc1)NC(=O)[C@@H](N)CC(=O)O (H-Asp-Phe-OMe),,inactive
Cc1c(C(=O)c2c[nH]n(C)c2=O)ccc(S(C)(=O)=O)c1C1=NOCC1,,inactive
